Test results from ChEMBL document CHEMBL3433997, “St. Jude Leishmania screening dataset” (2016).
Values joined by “and” are separate entries in the source; they are usually repeats but may differ in a detail not shown here. Equal values may be shown once.

Tests used:
Type in all cases: functional
[1] = target: Solute carrier family 2, facilitated glucose transporter member 1 (Homo sapiens) (UniProt P11166); test: ST_JUDE_LEISH: Cytotoxicity at 2uM final concentration against transgenic Leishmania Mexicana promastigotes LmGLUT1 that are glucose transport deficient and complemented with the human glucose transporter GLUT1. Activity is measured by DNA content using SYBR green in vitro
Chain of Solute carrier family 2, facilitated glucose transporter member 1 (Homo sapiens) (P11166 whole entry): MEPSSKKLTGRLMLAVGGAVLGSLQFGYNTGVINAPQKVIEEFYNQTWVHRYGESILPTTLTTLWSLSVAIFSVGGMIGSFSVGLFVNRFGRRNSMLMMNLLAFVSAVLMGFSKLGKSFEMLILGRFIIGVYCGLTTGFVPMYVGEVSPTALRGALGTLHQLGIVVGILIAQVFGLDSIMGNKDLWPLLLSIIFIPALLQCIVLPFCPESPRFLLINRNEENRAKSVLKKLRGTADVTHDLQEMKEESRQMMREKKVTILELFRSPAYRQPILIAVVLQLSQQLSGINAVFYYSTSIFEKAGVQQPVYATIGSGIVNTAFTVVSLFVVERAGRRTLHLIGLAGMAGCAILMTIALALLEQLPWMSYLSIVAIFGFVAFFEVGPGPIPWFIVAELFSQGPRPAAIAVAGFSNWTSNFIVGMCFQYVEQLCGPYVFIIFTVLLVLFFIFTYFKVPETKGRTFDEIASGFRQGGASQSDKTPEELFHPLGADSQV

[2] = target: Hexose transporter 1 (Plasmodium falciparum) (UniProt O97467); test: ST_JUDE_LEISH: Cytotoxicity at 2uM final concentration against transgenic Leishmania Mexicana promastigotes LmPfHT that are glucose transport deficient and complemented with the Plasmodium falciparum hexose transporter. Activity is measured by DNA content using SYBR green in vitro
[3] = target: Glucose transporter (Leishmania mexicana) (UniProt O61059); test: ST_JUDE_LEISH: Cytotoxicity at 2uM final concentration against transgenic Leishmania Mexicana promastigotes LmGT2 that are glucose transport deficient and complemented with the L. Mexicana glucose transporter 2. Activity is measured by DNA content using SYBR green in vitro

Row | SMILES | inhibition [1] | inhibition [2] | inhibition [3]
1 | COc1ccc(-c2cccc(NC(=O)c3ccc(C#N)cc3)c2)cc1CN(C)CCN(C)C | 2.8% | 2.9% | 0.41%
2 | O=C(N[C@@H](Cc1ccccc1)C(=O)NC1CCCCC1)c1ccc(O)c(-c2cccc(C(F)(F)F)c2)c1 | 3.98% | 5.95% | 5.39%
3 | N=C1C=C(N)C(=O)c2ccccc21 | 89% | 100% | 94.2%
4 | COCn1ccc2c3c(N)nc(N)nc3ccc21 | 0.07% | 6.21% | 2.32%
5 | COc1cc(Nc2nccc(N3CCC(NC(=O)Nc4cc(C)ccc4C)C3)n2)cc(OC)c1OC (stereo not drawn) | 1.64% | 1.62% | 2.46%
6 | COc1ccc(NC(=O)/C=C/c2cc(Br)ccc2F)cc1OCCN(C(C)C)C(C)C | 0.52% | 0.38% | 0.14%
7 | CNc1nc(N/N=C/c2cc([N+](=O)[O-])c(Cl)cc2Cl)nc(Nc2cccc(C(F)(F)F)c2)n1 | 4.8% | 2.41% | 0.84%
8 | C[C@H](NC(=O)c1c(CN2CCC(N3CCCCC3)CC2)c(-c2ccccc2)nc2cc(O)ccc12)C1CCCCC1 | 4.25% | 4.06% | 3.03%
9 | O=C(/C=C/c1ccc(Cl)c(Cl)c1)N1CCN(C(=O)Nc2cccc(C(F)(F)F)c2)CC1 | 5.23% | 4.67% | 2.79%
10 | CC(C)(C)c1ccc(CN2CCC(NC(=O)c3cc(-c4cccc(C(F)(F)F)c4)cs3)C2)cc1 (stereo not drawn) | 0.92% | 0.62% | 1.98%
11 | C=C[C@H]1CN2CC[C@H]1C[C@H]2[C@H](O)c1ccnc2ccc(OC)cc12 | 7.23% and -4.42% and 0.77% | 6.11% and -3.17% and 2.26% | -0.01% and 5.72% and -2.15%
12 | Cc1nccc2c(NC(=O)N[C@@H]3CCN(c4ncc(C(F)(F)F)cc4Br)C3)cccc12 | 1.06% | 1.71% | 0.74%
13 | CC(CN1CCN(C)CC1)C(=O)Nc1cccc(-c2ccc(-c3nc4cc(F)ccc4[nH]3)cc2)c1 (stereo not drawn) | 4.67% | 3.13% | 2.7%
14 | CC(=O)CSC(C=Cc1ccc(N(C)C)cc1)=Nc1ccccc1 | 85.4% | 83.3% | 63.3%
15 | CCOC(=O)N/N=C/[C@H](CCc1ccccc1)NC(=O)[C@H](CC(C)C)NC(=O)c1cc2cccc(OC)c2o1 | 4.25% | 5.56% | 5.67%
16 | c1cncc(CN2CCCN(c3ccc4c(c3)CCN(Cc3ccc(-c5ncc[nH]5)cc3)CC4)CC2)c1 | 1.93% | 2.7% | 2.25%

Row | SMILES | inhibition [1] | inhibition [2] | inhibition [3]
17 | CC(=O)c1ccc2cc(C(=O)NC3CCC(CCN4CCc5ccc(-c6noc(C)n6)cc5CC4)CC3)[nH]c2c1 (stereo not drawn) | -0.19% | -0.01% | -2.09%
18 | CCc1c(C)nc(-n2nc(C)cc2NC(=O)c2ccc(OC)cc2OC)[nH]c1=O | 30.4% | 31.7% | 8.75%
19 | CO/C(=C\C=C\c1cc2cc(Cl)c(Cl)cc2[nH]1)C(=O)NCCCN(C)CCN(C)c1ccccc1 | 4.46% | 3% | 1.47%
20 | O=C(NCCCCCN1CCC(c2c[nH]c3ccccc23)CC1)Nc1ccc(Br)cc1 | -0.87% | -1.37% | -0.48%
21 | Cc1cc(N[C@@H](Cc2ccccc2)C(=O)NCCc2ccccc2)nc(NCCc2ccccc2)n1 | 4.48% | 3.79% | 4.38%
22 | COc1ccc(Cl)cc1S(=O)(=O)Nc1cccc(CCN2CCC(N3CCCCC3)CC2)c1 | 2.48% | 4.55% | 0.15%
23 | CN(Cc1ccccc1)C(=O)c1nn(CCCN2CCC(N3CCCC3)CC2)cc1-c1ccc(Cl)c(Cl)c1 | 27.6% | 13.7% | 1.65%
24 | Cc1cc(Br)cnc1CCCCNc1cc(=O)c2ccccc2[nH]1 | 4.59% | 6.14% | 4.81%
25 | COC(=O)c1ccc(NC(=O)c2ccc(CCN3CCC(c4nc(COCC(F)(F)F)c(-c5ccc(F)cc5)o4)CC3)cc2)cc1 | 3.21% | 3.11% | 2.38%
26 | CCC(O)(C#Cc1c(C)nc(N)nc1N)CC | 2.19% | 2.72% | -0.68%
27 | CN1CCCC1CCNc1ncc2c(-c3ccc(NC(=O)Nc4cc(C(F)(F)F)ccc4F)c(F)c3)nn(C)c2n1 (stereo not drawn) | -1.71% | 0.21% | -0.39%
28 | CC(C)COc1ccc(Cl)cc1Cc1ccc(-c2nc3ccc(Cl)cc3[nH]2)o1 | -1.56% | 2.55% | 1.16%
29 | COc1ccc2nccc([C@@H](O)CN3CCC(NC(=O)/C=C/c4cc([N+](=O)[O-])ccc4OC)CC3)c2c1 | 1.12% | 0.92% | 0.53%
30 | Cc1cc(C(F)(F)F)cc(-n2ncc(-c3ccc(C(=O)NCc4ccccc4N)cc3)c2N)n1 | 104% | 98.5% | 57.5%
31 | CCN1CCN(Cc2c(O)ccc3c(=O)c(Oc4cc(C)cc(C)c4)c(C(F)(F)F)oc23)CC1 | 75.7% | 73.3% | 54.5%
